# Screening results as filed in PubChem BioAssay.
# Hits are enriched below; roughly 14% of the tested compounds scored in any of these assays.
# Sm TGR inh: blocks Schistosoma mansoni thioredoxin glutathione reductase. purified TGR, DTNB reduction, TNB absorbance 405 nm. 360,000 compounds, 3% hits. Potency, µM (series often up to 114 µM), inactives show at the top dose activity change, negative = inhibition, most hits filed as inhibitors; further: potency means the concentration at half of the fitted maximal effect; nearly all actives have a fitted effect of over 60% in size
#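 First, TGR (20 nM dispensed) and NADPH were mixed with compound. Second, a 15 min room-temperature incubation followed. Third, further NADPH and then DTNB were added to start the reaction. Finally, TNB absorbance was monitored kinetically.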
# Pf growth 48h: P. falciparum growth inhibition at 48 hours (one generation). Potency, µM (series often up to 28.7 µM), without a hit: at the top dose activity change, negative = inhibition, usual class: inhibitors. 310,000 compounds, 5.9% hits. AID 504832. P. falciparum luciferase growth in erythrocytes, 48 h; further: potency means the concentration at half of the fitted maximal effect
#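 Erythrocytes infected with P. falciparum carrying an integrated firefly luciferase reporter (2% hematocrit, 0.1% parasitemia final) were exposed to compounds in RPMI 1640 with 0.5% Albumax at 37 C, 5% CO2. Growth inhibition was scored as reduced luminescence.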
# Giardia FBPA inh: inhibitors of Giardia lamblia fructose-1,6-bisphosphate aldolase. purified Giardia FBPA. 290,000 compounds, 0.71% hits. Potency, µM (highest dose often 59.6 µM), without a hit: top-dose activity, negative = inhibition, usual class: inhibitors. A8B2U2; further: potency means the concentration at half of the fitted maximal effect; nearly all actives have a fitted effect of over 55% in size
# Target sequence (A8B2U2 whole entry, looked up): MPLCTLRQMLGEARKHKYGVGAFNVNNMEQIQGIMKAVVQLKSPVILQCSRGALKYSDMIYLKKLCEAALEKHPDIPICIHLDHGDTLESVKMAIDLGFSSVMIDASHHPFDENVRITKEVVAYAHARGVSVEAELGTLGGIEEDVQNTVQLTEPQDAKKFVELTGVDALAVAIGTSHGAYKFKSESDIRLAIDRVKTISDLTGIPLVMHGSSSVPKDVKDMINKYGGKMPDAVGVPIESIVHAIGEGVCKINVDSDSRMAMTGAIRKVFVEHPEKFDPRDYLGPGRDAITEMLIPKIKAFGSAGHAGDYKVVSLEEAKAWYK
#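 40 nM FBPA preincubated 10 min at RT with compound (up to 57.5 uM final), then substrate plus GAPDH/TPI/NAD/arsenate coupling and diaphorase/resazurin added. Fluorescence read after 20 min at RT, 525/598 nm.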
# Pf growth 96h: P. falciparum growth inhibition at 96 hours | P. falciparum luciferase reporter growth, 96 h | 320,000 compounds, 6.9% hits | Potency, µM (series often up to 28.7 µM), for the others: at the top dose activity change, negative = inhibition, hits mostly inhibitors | AID 504834; further: potency means the concentration at half of the fitted maximal effect
#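 96 h incubation, 37 C, 5% CO2, of luciferase-reporter P. falciparum-infected RBCs (2% hematocrit, 0.05% parasitemia final) with test compounds; endpoint luminescence.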
# HCMV antiviral: blocks human cytomegalovirus replication. HFF cells, HCMV-luciferase reporter, 72 h; active compounds read low. activity change, negative = inhibition, % at 57.5 µM. 410,000 compounds, 4.5% hits; in the data active means activity change below about -60%; inconclusive means no clear call, values can overlap the other calls; inactive means above about -39%
#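 Steps: HFFs plated, 16 h 37C; compounds added; HCMV-luciferase added to MOI 1 PFU/cell; 72 h 37C; OneGlo reagent, 5 min room temperature; luminescence read, normalized to controls.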
# An asterisk follows results filed as active; u = inconclusive; x = not tested or not shown; + = active, no number; ! = a repeat was not active; [ ] = dose if it differs, or a comment. Unless noted, the call rests on the fitted dose curve; in most records, active means well fitted curve in the direction sought with a large enough effect; inconclusive means small, poorly fitted or top-dose-only effect, or another doubt; inactive means no such curve, though single readings can be large; an effect the other way counts as inactive or inconclusive. On the % scale 0 is the no-effect control and ±100 the full control effect.
SMILES,Sm TGR inh,Pf growth 48h,Giardia FBPA inh,Pf growth 96h,HCMV antiviral
Cc1cc(C)n(C(C[N+](=O)[O-])c2ccc(Cl)cc2)n1 (centres undefined),0.0%,u,u,x,-104.8*
O=C(N/N=C/c1cccnc1)C12CC3CC(CC(C3)C1)C2,4.4%,u,4.3%,3.3%,56.1
CC(Nc1ccc(Cl)cc1)c1cc(Cl)ccc1O (centres undefined),-18.5%,9.28µM*,-6.6%,13.3%,2.8
CCOC(=O)N1CCN(C(=O)c2ccc(Cl)nc2)CC1,13.4%,-0.2%,3.0%,-13.4%,-22.8
COc1ccccc1N(C)S(=O)(=O)c1ccc(C)c(C(=O)N2CCCCCC2)c1,-16.1%,u,x,u,-26.6
COc1ccc(C(c2nnnn2C2CCCC2)N2CCN(C3CCCC3)CC2)cc1OC (centres undefined),0.1%,5.6%,-10.7%,u,-22.5
CCn1nnnc1SCC(=O)Nc1cc(C)on1,-7.9%,-15.3%,-0.9%,15.5%,10.3
N#CC1=C(N)C(C#N)(C#N)[C@H](c2cccnc2)[C@H]2CN(C(=O)OCc3ccccc3)CC=C12,u,u,-19.1%,13.1µM*,-20.9
CCN1C=C(Cc2cccs2)C2=C(C1)C(c1cccs1)C(C#N)=C(N)O2 (centres undefined),22.4µM*,u,u,-24.6%,-35.6
COc1cc(OC)cc(-c2nc3nc(C)c(CCC(=O)Nc4ccc(Cl)cc4)c(C)n3n2)c1,-7.3%,x,x,x,11.2
Cc1cc(O)c(C(C[N+](=O)[O-])c2ccc(Cl)cc2)c(=O)o1 (centres undefined),u,-0.9%,4.6%,x,-15.6
Cc1ccc(NCC(=O)N/N=C/c2ccc(-c3cccc(C(F)(F)F)c3)o2)cc1,5.1%,3.7%,-4.9%,-18.5%,-0.6
CC1CCC(C(C)C)C(OC(=O)CSc2nc(N)cc(=O)[nH]2)C1 (centres undefined),11.8%,-9.2%,x,-18.4%,-23.5
Cn1c(=O)n(-c2cccc(Cl)c2)c(=O)c2c3c(sc21)COC(C)(C)C3,-15.4%,-16.5%,1.5%,-16.5%,-11.5
CCOC(=O)CNC(=O)CSc1nnc(-c2ccco2)n1Cc1ccco1,25.1µM*,38.9%,-2.5%,8.28µM*,2.9
O=C(NCc1ccc(F)cc1)c1cc2c(cc1Cl)N1CCCCCC1=NS2(=O)=O,-3.6%,4.4%,x,u,-14.7
CCOC(=O)C1CCN(C(c2cccs2)c2sc3nc(C)nn3c2O)CC1 (centres undefined),-6.8%,-7.1%,0.2%,-0.9%,-61.9*
COc1ccc2cc(C(C)c3nc4ccccc4c(=O)n3N)ccc2c1 (centres undefined),-10.9%,u,8.8%,1.17µM*,-10.1
COC(=O)c1ccc(OCCOc2ccccc2C)cc1,-11.6%,13.1%,4.5%,1.31µM*,-15.9
COc1cc(CN2CC(=O)N(c3cc(Cl)ccc3C)C2=S)cc(OC)c1OC,-1.9%,2.62µM*,-9.5%,-17.5%,-30.8
C=C(C(C)=O)C(O)c1ccccc1 (centres undefined),x,x,1.2%,x,x
CC(=O)N/C(=N/c1nc(C)cc(C)n1)Nc1ccc(NC(C)=O)cc1,1.5%,u,-23.0%,9.28µM*,-10.7
Nc1nonc1-n1nnc(C(=O)N/N=C/c2cccc(Cl)c2)c1-c1cccs1,-4.5%,4.65µM*,x,2.33µM*,+
COc1ccc(CNc2nc3ccccc3n2C)c(OC)c1,0.0%,138.5%,-4.6%,101.3%,63.2
COc1ccc(Cl)cc1NC(=O)C(C)N1CCN(C/C=C/c2ccccc2)CC1 (centres undefined),-13.7%,x,u,11.7µM*,3.3
SMILES,Sm TGR inh,Pf growth 48h,Giardia FBPA inh,Pf growth 96h,HCMV antiviral
Cc1cc(C)n(Cc2ccc(C(=O)O)cc2)n1,6.4%,x,-0.1%,-17.6%,-64.8*
COc1cccc(CNC(=O)CSc2n[nH]c(-c3ccccc3Cl)n2)c1,5.9%,x,x,x,13.8
CCOC(=O)Nc1ccc2c(c1)N(C(=O)OCCN(C)C)c1ccccc1CC2,-6.8%,-9.8%,-14.3%,1.47µM*!,-19.5
COc1ccccc1CCNC1CCCCCC1,-20.0%,4.0%,-15.9%,0.0%,40.4
CC1CCN(c2c(NCc3ccc(C(=O)N(C)C4CCCCC4)cc3)c(=O)c2=O)CC1,7.1%,8.28µM*,6.0%,-19.3%,-11.2
CC(C)NC(=O)c1nn(C)c2ccccc12,-3.0%,-5.5%,1.8%,7.8%,-19.1
C=CCc1ccccc1OCC(O)CN1CCN(c2ccccc2F)CC1 (centres undefined),-25.6%,0.0%,-7.5%,u,21.2
O=C(CC1C(=O)NCCN1Cc1ccccc1F)NC1CCCCCC1 (centres undefined),u,-7.1%,x,u,37.2
CCCCN(CC)CCCNC(=O)c1cn(CC(C)C)c(=O)c2c1c1ccccc1n2C,31.6µM*!,13.1µM*,11.3%,-25.2%,-10.7
CC(C)NC(=O)N1CCC2(CC1)CCN(C(=O)c1csnn1)CC2,x,x,3.8%,x,x
Cc1c(N)ccc(-n2nc3ccccc3n2)c1C,x,x,x,x,-3.7
Cc1nn(C(C)(C)C)c(C)c1/C=N/OC(=O)Nc1ccc(Cl)c(Cl)c1,-2.4%,39.0%,-14.5%,116.1%,-61.2*
CCOC(=O)C1=C(C)NC(=O)NC1c1ccc(OC(=O)c2ccco2)cc1 (centres undefined),-2.0%,9.7%,2.0%,7.38µM*,-1.9
O=C(CSc1ccc(Cl)cc1)NNC(=O)c1ccco1,0.0%,14.9%,x,14.7µM*,7.7
Cc1ccc(Cn2nnc3c(=O)[nH]c(C4CCN(S(=O)(=O)c5ccc(F)cc5)CC4)nc32)cc1,3.6%,-4.5%,4.8%,x,61.6
COc1cc2c(=O)c(S(=O)(=O)c3ccccc3)cn(CC(=O)Nc3ccccc3C)c2cc1OC,-5.0%,x,x,x,6.4
O=C1C(c2nnnn2-c2ccc(F)cc2)N(C2CC2)C(=O)N1c1ccccc1 (centres undefined),x,x,x,x,-5.8
COc1ccc(O)c(/C=N/Nc2nc3ccccc3[nH]2)c1,x,1.85µM*,-11.5%,2.1%,9.0
O=C(Nc1ccc([N+](=O)[O-])cc1)c1cccc(S(=O)(=O)Nc2cccnc2)c1,-15.0%,21.4%,8.8%,u,-30.0
COc1ccc(NC(=O)CCCCCN2C(=O)[C@@H]3Cc4ccccc4CN3C2=O)cc1Cl,-16.4%,-16.4%,x,11.7µM*,-34.1
CCC/C=C(\CCC)C(NP(=O)(c1ccccc1)c1ccccc1)c1ccc(C(F)(F)F)cc1 (centres undefined),x,x,-8.4%,x,x
COc1ccccc1C(=O)c1cn(CC(=O)Nc2ccccc2F)c2nc(C)ccc2c1=O,8.1%,x,x,x,-1.5
CCC(=NC)C1=C(O)CC(c2ccccc2)CC1=O (centres undefined),4.0%,-18.1%,15.7%,1.1%,11.5
O=C(CN1CCN(C(=O)c2ccco2)CC1)Nc1cc(C(F)(F)F)ccc1Cl,-10.0%,1.65µM*,4.2%,x,x
